Laboratory results reported in PubChem BioAssay (NCATS).
“And” between values parts separate entries of the source, which are not always exact repeats. Equal entries are not always repeated. Values without a mark were called inactive. Results filed as inconclusive are left out. Where a call stands in place of a potency, no number is given. The source made the active and inactive calls. Calls come from the whole dose curve; as a rule, active = well fitted curve in the direction sought with a large enough effect; inconclusive = small, poorly fitted or top-dose-only effect, or another doubt; inactive = no such curve, though single readings can be large; an effect the other way counts as inactive or inconclusive.

Experiments:
[1] = molecular target: Peroxisome proliferator-activated receptor alpha (Homo sapiens) (UniProt Q07869); assay: qHTS assay for small molecule agonists of the peroxisome proliferator-activated receptor alpha (PPARalpha) signaling pathway (AID 651778); conditions: PathHunter PPARalpha complementation, chemiluminescence, 6 h; hits give high values
Outline: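 Cells plated at 2,000/well and held overnight at 37 C, 5% CO2, then compound added by pin tool for 6 hr; after PathHunter detection reagent and 60 min at room temperature, chemiluminescence from enzyme complementation was read.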

[2] = molecular target: Nuclear receptor ROR-gamma (Homo sapiens) (UniProt P51449); assay: qHTS assay for small molecule antagonists of the retinoid-related orphan receptor gamma (ROR-gamma) signaling pathway (AID 651802); conditions: ROR-gamma antagonist cell reporter assay; series mostly up to 92.2 µM; note: nearly all actives have a fitted effect of over 60% in size; note: potency is the fitted concentration of half-maximal effect
Outline: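 Steps: cells dispensed; compound or DMSO transferred by pin tool; doxycycline added to induce the ROR response element-driven luciferase; plates held 16hr at 37C; ONE-Glo added and luminescence measured.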

[3] = molecular target: Arylsulfatase A (Homo sapiens) (UniProt P15289); assay: qHTS screen for enhancers of Arylsulfatase A (ASA1): LOPAC Validation Assay (AID 720538); conditions: ASA enzyme activity, LOPAC qHTS enhancer assay; series mostly up to 57.5 µM
Outline: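 First, ASA-I179S fibroblasts from an MLD patient adhered for 6 hrs. Next, compounds were added for 48h. Then pNCS substrate (0.5mM final) with lysis buffer reacted 14h at room temperature before NaOH stop and fluorescence measurement.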

[4] = qHTS for compounds that reverse cellular toxicity of Amyloid beta (A-beta) peptide in yeast: LOPAC Validation Assay (AID 720559); conditions: yeast expressing A-beta; series mostly up to 46.1 µM
Outline: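 Activity is expressed relative to DMSO and an equimolar ferric chloride/clioquinol mix. Compounds were pinned into medium with A-beta-expressing yeast, grown 48 hr at 30 C, then read by absorbance at 600 nm.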

[5] = qHTS for Activators of Parkin Expression: LOPAC Validation Assay (NLuc Reporter) (AID 720572); conditions: Parkin promoter NanoLuc reporter cells, luminescence; series mostly up to 46.1 µM
Outline: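 Cells harboring the Parkin-promoter coincidence reporter were treated for 24 h at seven concentrations. NLuc output was measured sequentially after the FLuc channel and scaled between DMSO and positive control values.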

[6] = molecular target: Tyrosine-protein kinase Yes (Homo sapiens) (UniProt P07947); assay: qHTS for small molecule inhibitors of Yes1 kinase: Primary Screen (AID 686947); conditions: Yes1 kinase biochemical qHTS inhibition; series mostly up to 76.9 µM; note: nearly all actives have a fitted effect of over 60% in size
Outline: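 ADP-Glo luminescence reports ADP formed by 4 nM Yes1 phosphorylating poly(E4Y) (0.3 mg/mL) with 0.1 mM ATP for 60 min at room temperature, following 20 min compound preincubation; normalised between DMSO wells with and without enzyme.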

[7] = qHTS for small molecule inhibitors of Yes1 kinase: Counter Assay (AID 686950); conditions: series mostly up to 76.9 µM;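 note: no kinase present so only ADP-Glo detection of a fixed ADP amount is tested; luminescence from ADP-Glo reporting ADP in a fixed ATP and ADP mixture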
Outline: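 Measuring interference with ADP-Glo, the assay ran 60 min at room temperature on an ATP/ADP mix lacking enzyme. Values were normalized to ATP-plus-ADP (maximum) and ATP-only (minimum) DMSO controls.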

Sequence of Peroxisome proliferator-activated receptor alpha (Homo sapiens) (Q07869 whole entry, looked up): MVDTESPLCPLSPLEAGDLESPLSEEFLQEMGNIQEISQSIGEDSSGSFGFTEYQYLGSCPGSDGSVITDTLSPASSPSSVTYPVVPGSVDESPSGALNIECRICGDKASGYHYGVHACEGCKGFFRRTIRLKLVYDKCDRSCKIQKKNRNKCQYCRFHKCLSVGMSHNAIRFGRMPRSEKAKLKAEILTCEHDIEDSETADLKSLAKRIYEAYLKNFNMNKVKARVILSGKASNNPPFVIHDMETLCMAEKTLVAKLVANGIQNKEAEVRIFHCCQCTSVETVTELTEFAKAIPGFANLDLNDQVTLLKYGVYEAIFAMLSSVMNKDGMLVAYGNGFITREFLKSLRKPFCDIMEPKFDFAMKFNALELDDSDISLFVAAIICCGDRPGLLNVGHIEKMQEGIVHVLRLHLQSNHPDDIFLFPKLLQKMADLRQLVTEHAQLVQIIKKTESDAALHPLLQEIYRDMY
Sequence of Nuclear receptor ROR-gamma (Homo sapiens) (P51449 whole entry, looked up): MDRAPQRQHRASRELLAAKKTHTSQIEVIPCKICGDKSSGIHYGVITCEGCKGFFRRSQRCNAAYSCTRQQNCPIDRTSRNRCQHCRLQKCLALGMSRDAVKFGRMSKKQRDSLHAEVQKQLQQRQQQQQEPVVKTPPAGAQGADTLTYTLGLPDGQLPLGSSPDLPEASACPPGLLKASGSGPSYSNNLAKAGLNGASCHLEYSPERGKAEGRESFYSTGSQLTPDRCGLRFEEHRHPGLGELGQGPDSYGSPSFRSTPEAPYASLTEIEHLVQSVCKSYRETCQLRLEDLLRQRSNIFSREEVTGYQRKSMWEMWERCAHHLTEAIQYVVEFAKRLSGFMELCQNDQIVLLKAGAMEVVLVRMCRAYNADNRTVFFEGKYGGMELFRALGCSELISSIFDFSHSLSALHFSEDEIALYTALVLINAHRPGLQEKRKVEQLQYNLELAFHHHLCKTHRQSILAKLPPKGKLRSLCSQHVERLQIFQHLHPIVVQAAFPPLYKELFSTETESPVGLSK
Sequence of Arylsulfatase A (Homo sapiens) (P15289 whole entry, looked up): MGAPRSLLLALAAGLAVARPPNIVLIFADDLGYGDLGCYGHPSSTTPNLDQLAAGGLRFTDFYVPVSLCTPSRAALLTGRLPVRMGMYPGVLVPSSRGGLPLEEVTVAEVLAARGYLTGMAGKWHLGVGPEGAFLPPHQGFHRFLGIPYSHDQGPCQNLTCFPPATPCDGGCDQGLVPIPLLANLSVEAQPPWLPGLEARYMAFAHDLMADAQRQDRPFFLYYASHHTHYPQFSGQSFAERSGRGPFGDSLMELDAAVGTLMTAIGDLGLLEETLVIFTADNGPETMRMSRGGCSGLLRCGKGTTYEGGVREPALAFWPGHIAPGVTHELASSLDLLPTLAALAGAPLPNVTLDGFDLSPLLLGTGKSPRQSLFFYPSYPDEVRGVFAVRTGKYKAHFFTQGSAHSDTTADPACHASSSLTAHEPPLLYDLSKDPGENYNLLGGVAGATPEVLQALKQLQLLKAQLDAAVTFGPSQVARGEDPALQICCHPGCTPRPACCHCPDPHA
Sequence of Tyrosine-protein kinase Yes (Homo sapiens) (P07947 whole entry, looked up): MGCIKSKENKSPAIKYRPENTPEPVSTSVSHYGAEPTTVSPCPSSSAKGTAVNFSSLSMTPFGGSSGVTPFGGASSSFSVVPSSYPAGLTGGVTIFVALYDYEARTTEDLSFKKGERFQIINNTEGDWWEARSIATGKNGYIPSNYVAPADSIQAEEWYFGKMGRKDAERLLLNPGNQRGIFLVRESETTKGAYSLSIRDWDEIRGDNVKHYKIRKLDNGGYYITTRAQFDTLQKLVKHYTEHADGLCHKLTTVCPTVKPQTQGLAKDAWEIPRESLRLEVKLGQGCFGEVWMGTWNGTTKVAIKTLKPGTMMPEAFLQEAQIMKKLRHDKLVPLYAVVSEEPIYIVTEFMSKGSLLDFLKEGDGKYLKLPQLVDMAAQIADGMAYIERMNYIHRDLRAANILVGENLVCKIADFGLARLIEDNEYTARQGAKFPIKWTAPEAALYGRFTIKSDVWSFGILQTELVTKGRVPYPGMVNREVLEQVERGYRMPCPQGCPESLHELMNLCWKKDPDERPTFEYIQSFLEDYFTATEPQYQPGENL

In the case of `CC1(C)[C@@H]2CC[C@@]1(C)C(=O)C2`, the max response [1] is reported as 1.14% and the Potency [2] is reported as “inactive”.
`O=C1c2c(O)cccc2Cc2cccc(O)c21` gave a max response [1] of -2.77%.
In the case of `Cc1cc(CC(=O)O)n(C)c1C(=O)c1ccc(Cl)cc1`, the max response [1] is reported as -2.08% and the Potency [2] is reported as “inactive”.
For `NC(=O)N/N=C/c1ccc([N+](=O)[O-])o1`, the max response [1] was 0.128% and 1.29%.
For `O=C1O[C@H]([C@@H](O)CO)C(O)=C1O`, the max response [1] was -1.42% and -0.305% and the Potency [2] was “inactive”.
For `NCCNCCNCCN`, the max response [1] was -1.93% and the Potency [2] was “inactive”.
Molecule `CCCc1c(OCCCCc2nn[nH]n2)ccc(C(C)=O)c1O` has a max response [1] of 11.9%.
With `CC(CN1c2ccccc2Sc2ccccc21)N(C)C` (stereo not drawn) the max response [1] was -2.77%, the Potency [3] was “inactive” and the outcome [4] was “inactive”. The Potency [5] was “inactive”.
For `CC(=O)O[C@@]12CO[C@@H]1C[C@H](O)[C@@]1(C)C(=O)[C@H](O)C3=C(C)[C@@H](OC(=O)[C@H](O)[C@@H](NC(=O)OC(C)(C)C)c4ccccc4)C[C@@](O)([C@@H](OC(=O)c4ccccc4)[C@H]21)C3(C)C`, the outcome [6] was “inactive” and the outcome [7] was “inactive”.
`CC(O)COc1ccccc1` (stereo not drawn) showed a max response [1] of -0.783%.
In the case of `Cc1c(O)cccc1C(=O)N[C@@H](CSc1ccccc1)[C@H](O)CN1C[C@H]2CCCC[C@H]2C[C@H]1C(=O)NC(C)(C)C`, the max response [1] is reported as -6.84% and the Potency [2] is reported as 8.41 µM (active).
Work on `O=S(=O)(O)NC1CCCCC1` yielded a max response [1] of -1.02%.
In the case of `CN(C)CCCN1c2ccccc2Sc2ccc(Cl)cc21`, the max response [1] is reported as -0.127%, the outcome [4] is reported as “inactive” and the Potency [5] is reported as “inactive”.
In the case of `CCCCOC(=O)c1ccc(O)cc1`, the max response [1] is reported as -8.78% and 4.43% and the Potency [2] is reported as “inactive”.
With `[Cl][In]([Cl])[Cl]` the max response [1] was -1.33% and the Potency [2] was “inactive”.
In the case of `CNC(=O)Oc1ccc2c(c1)[C@]1(C)CCN(C)[C@@H]1N2C`, the max response [1] is reported as -3.11%, the outcome [4] is reported as “inactive” and the Potency [5] is reported as “inactive”.
With `NC(=O)c1ncn([C@@H]2O[C@H](CO)[C@@H](O)[C@H]2O)c1N` the outcome [6] was “inactive” and the outcome [7] was “inactive”.
In the case of `CCCCC(CC)COC(=O)c1ccccc1O` (stereo not drawn), the max response [1] is reported as 0.691%.
With `CN(C)CCOC(C)(c1ccccc1)c1ccccn1` (stereo not drawn) the max response [1] was -0.887% and the Potency [3] was “inactive”.
In the case of `CC12CCC(CC1)C(C)(C)O2`, the max response [1] is reported as -0.195% and the Potency [2] is reported as “inactive”.
With `Cc1cc2nc3c(=O)[nH]c(=O)nc-3n(C[C@H](O)[C@H](O)[C@H](O)CO)c2cc1C` the max response [1] was 3.79% and the Potency [2] was “inactive”.
In the case of `O=C1Nc2ccc(Cl)cc2[C@@](C#CC2CC2)(C(F)(F)F)O1`, the outcome [6] is reported as “inactive” and the outcome [7] is reported as “inactive”.
Molecule `CCOC(=O)c1ccc(O)cc1` has a max response [1] of -1.04%.
For `CC(O)CN(CCN(CC(C)O)CC(C)O)CC(C)O` (stereo not drawn), the max response [1] was -1.89%.
In the case of `COC(=O)C1=C(C)NC(C)=C(C(=O)OC)C1c1ccccc1[N+](=O)[O-]`, the max response [1] is reported as -2.24%, the Potency [3] is reported as “inactive” and the outcome [4] is reported as “inactive”.
With `C[C@]12CC[C@@H]3c4ccc(O)cc4CC[C@H]3[C@@H]1CCC2=O` the max response [1] was -1.03%, the outcome [4] was “inactive” and the Potency [5] was “inactive”.
In the case of `Oc1cn2c(n1)Nc1ccc(Cl)c(Cl)c1C2`, the outcome [6] is reported as “inactive” and the outcome [7] is reported as “inactive”.
In the case of `CCN(CC)CCNC(=O)c1c(C)[nH]c(/C=C2\C(=O)Nc3ccc(F)cc32)c1C`, the outcome [7] is reported as “inactive”.
